Experimental data as given in PubChem BioAssay (EPA / NIEHS).
Active and inactive are the calls of the source. How the source made its calls: active means hit-call score of the fitted dose curve at least 0.9, where 1 is the maximum; inactive means score below 0.9.

Tests used:
[1] = APR_HepG2_CellCycleArrest_24hr: Apredica 24-hour HepG2 Assay for Cell Cycle Arrest (AID 2282905); settings: imaging, actives raise or lower the signal;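 further: cell cycle arrest scored as ratio of 2N to 4N nuclear DNA content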
Summary of the method: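 Compounds at 0.39–200 uM (0.5% DMSO) for 24 h, then fixed and Hoechst 33342 stained. Cell-cycle analysis of nuclear DNA content by high-content imaging, fitted bidirectionally versus DMSO.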

[2] = APR_HepG2_NuclearSize_24hr: Apredica 24-hour HepG2 Assay for Nuclear Size (AID 2282907); settings: high-content imaging, actives raise or lower the signal
Summary of the method: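 HepG2 cells exposed 24 h to compounds at 0.39–200 uM (0.5% DMSO), fixed, Hoechst 33342 stained and imaged at 20x; nuclear diameter measured by automated image analysis, fitted bidirectionally against DMSO controls.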

[3] = APR_HepG2_CellLoss_24hr: Apredica 24-hour HepG2 Assay for Cell Loss (AID 2282908); settings: high-content imaging;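 on AC50: fit in both directions so a hit may be cell loss or gain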
Summary of the method: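 HepG2 cells exposed 24 hr to 0.39–200 uM compound in duplicate at 0.5% v/v final DMSO. Cells fixed in 3.7% formaldehyde and Hoechst 33342-stained. Cell number came from nuclear imaging at 20x. Bidirectional fit versus DMSO.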

[4] = APR_HepG2_MicrotubuleCSK_24hr: Apredica 24-hour HepG2 Assay for Microtubule CSK Stabilty (AID 2282909); settings: HepG2 microtubule cytoskeleton imaging, actives raise or lower the signal
Summary of the method: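 HepG2 cells were treated 24 hr with compound at 0.39–200 uM in duplicate (0.5% DMSO final), then fixed and permeabilized. Alpha-tubulin immunofluorescence was imaged by high-content microscopy, with bidirectional fitting against DMSO and taxol as positive control.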

[5] = APR_HepG2_MitoticArrest_24hr: Apredica 24-hour HepG2 Assay for Mitotic Arrest (AID 2282910); settings: high-content imaging, actives raise or lower the signal
Summary of the method: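 HepG2 cells, 24 h exposure at 0.39-200 uM (10 concentrations, duplicate, 0.5% DMSO). Fixed, stained for phospho-histone H3 with Hoechst; imaged by high-content microscopy, bidirectional fit versus DMSO.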

[6] = APR_HepG2_MitoMembPot_24hr: Apredica 24-hour HepG2 Assay for Mitochondrial Membrane Potential (AID 2282911); settings: imaging, actives raise or lower the signal
Summary of the method: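 Cells are dosed for 24 hr across 0.39 to 200 uM with solvent held at 0.5% DMSO. They are then stained with 250 nM MitoTracker Red CMXRos for 30 min, fixed in 3.7% formaldehyde and imaged.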

[7] = APR_HepG2_MitoMass_24hr: Apredica 24-hour HepG2 Assay for Mitochondrial Mass (AID 2282912); settings: high-content imaging, actives raise or lower the signal
Summary of the method: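 HepG2 cells exposed 24 hr to 0.39–200 uM compound, 0.5% v/v DMSO, in duplicate. Stained before fixation with 250 nM MitoTracker Red CMXRos for 30 min, then imaged at 20x with Hoechst nuclei. Fitted in both directions against DMSO.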

[8] = APR_HepG2_CellCycleArrest_72hr: Apredica 72-hour HepG2 Assay for Cell Cycle Arrest (AID 2282914); settings: high-content imaging, actives raise or lower the signal
Summary of the method: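 Read-out is Hoechst-stained nuclear DNA content measured by automated fluorescence imaging (20x, six images per well), fitted in both directions relative to DMSO. Human HepG2 liver cells received 0.39–200 uM compound for 72 hr at 0.5% v/v DMSO.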

[9] = APR_HepG2_CellLoss_72hr: Apredica 72-hour HepG2 Assay for Cell Loss (AID 2282915); settings: high-content imaging
Summary of the method: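 HepG2 cells exposed 72 h to compound at 0.39–200 uM (10 concentrations, duplicate) in 0.5% DMSO. Fixed with 3.7% formaldehyde and Hoechst 33342-stained. Imaged at 20x; nuclear count gives cell number, fitted bidirectionally versus DMSO.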

[10] = APR_HepG2_P-H2AX_72hr: Apredica 72-hour HepG2 Assay for H2AX Phosphorylation (AID 2282916); settings: imaging, actives raise or lower the signal;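 further: phospho-histone H2A.x immunostain intensity per cell marking DNA damage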
Summary of the method: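 HepG2 cells treated 72 h at 0.39–200 uM, 0.5% DMSO final, duplicates. Formaldehyde-fixed, Triton-permeabilised, immunostained for phospho-H2A.x with Hoechst; fluorescence imaged at 20x, bidirectional fit versus DMSO.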

[11] = APR_HepG2_MitoticArrest_72hr: Apredica 72-hour HepG2 Assay for Mitotic Arrest (AID 2282918); settings: high-content imaging, actives raise or lower the signal
Summary of the method: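 Read-out is phospho-histone H3 immunofluorescence with Hoechst nuclear segmentation, imaged at 20x. Human HepG2 liver cells received ten concentrations (0.39–200 uM, final DMSO 0.5% v/v) for 72 hr before fixation. Gain or loss of signal was fitted relative to DMSO.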

[12] = APR_HepG2_MicrotubuleCSK_72hr: Apredica 72-hour HepG2 Assay for Microtubule CSK Stabilty (AID 2282919); settings: HepG2 microtubule cytoskeleton, high-content imaging, actives raise or lower the signal
Summary of the method: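 HepG2 cells were exposed 72 hr to compound at 0.39–200 uM in duplicate (0.5% DMSO final), then fixed and permeabilized. Alpha-tubulin immunofluorescence was imaged by high-content microscopy, with bidirectional fitting against DMSO and taxol as positive control.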

[13] = APR_HepG2_P-H2AX_24hr: Apredica 24-hour HepG2 Assay for H2AX Phosphorylation (AID 2282920); settings: high-content imaging, actives raise or lower the signal
Summary of the method: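 HepG2, 24 hr, cpd 0.39–200 uM (10 conc, duplicate), DMSO 0.5% v/v final. Fix 3.7% formaldehyde, Triton X-100 permeabilize, anti-phospho-H2A.x 1:200 + Hoechst 2 ug/mL. Imaged, bidirectional fit vs DMSO.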

[14] = APR_HepG2_StressKinase_72hr: Apredica 72-hour HepG2 Assay for Stress Kinase (AID 2282921); settings: HepG2 stress kinase (phospho-c-Jun) imaging, actives raise or lower the signal
Summary of the method: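 HepG2 cells treated 72 hr with 0.39–200 uM compound, 0.5% v/v DMSO, duplicate wells. After formaldehyde fixation and Triton permeabilization, stained with anti-phospho-c-Jun (1:500) and Cy3 secondary, imaged at 20x. Fitted in both directions against DMSO.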

[15] = APR_HepG2_StressKinase_24hr: Apredica 24-hour HepG2 Assay for Stress Kinase (AID 2282922); settings: HepG2 stress kinase (phospho-c-Jun) imaging, actives raise or lower the signal
Summary of the method: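 HepG2 cells exposed 24 h to 0.39–200 uM compound in duplicate (0.5% v/v DMSO final). Cells fixed in 3.7% formaldehyde, permeabilized and immunostained for phospho-c-Jun; read by high-content fluorescence imaging, fitted bidirectionally against DMSO.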

[16] = APR_HepG2_MitoMass_72hr: Apredica 72-hour HepG2 Assay for Mitochondrial Mass (AID 2282924); settings: high-content imaging, actives raise or lower the signal;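 further: MitoTracker Red CMXRos stain intensity per cell imaged as mitochondrial mass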
Summary of the method: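 HepG2 cells dosed 72 hr at 0.39–200 uM (0.5% DMSO), in duplicate. MitoTracker Red CMXRos 250 nM loaded 30 min before formaldehyde fixation; high-content fluorescence imaging, bidirectional fit versus DMSO.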

[17] = APR_HepG2_p53Act_24hr: Apredica 24-hour HepG2 Assay for p53 Activation (AID 2282913); settings: high-content imaging, actives raise or lower the signal;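 further: p53 protein immunofluorescence averaged per cell in HepG2 with Hoechst nuclei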
Summary of the method: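 Human HepG2 liver cells; 24 hr cpd treatment, 0.39–200 uM, 0.5% DMSO final. Fixed in 3.7% formaldehyde, permeabilized with 0.5% Triton X-100, stained with anti-p53/Cy5 plus Hoechst 33342. Six images per well at 20x; gain or loss vs DMSO.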

[18] = APR_HepG2_p53Act_72hr: Apredica 72-hour HepG2 Assay for p53 Activation (AID 2282923); settings: high-content imaging, actives raise or lower the signal;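 further: average cellular p53 protein immunofluorescence intensity in HepG2 cells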
Summary of the method: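 HepG2 cells exposed 72 h to 0.39–200 uM in 0.5% DMSO, duplicates. Fixed, permeabilized cells immunostained for p53 (Cy5) with Hoechst; imaged at 20x, fluorescence analyzed bidirectionally against DMSO.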

Measured: AC50

OCC(CO)(CO)CO
not listed: [17] | [18]
inactive: all other assays above

COc1cc(C(C)C)c2c(c1)S(=O)(=O)N(COc1cc(=O)n3cccc(OCCN4CCCCC4)c3n1)C2=O
active: [1] 17.7 µM | [3] 24.2 µM | [4] 15.8 µM | [5] 24 µM | [6] 26.4 µM | [7] 29.1 µM | [9] 23.1 µM | [13] 10.7 µM
not listed: [17] | [18]
inactive: all other assays above

OC[C@H]1O[C@@](CO)(O[C@H]2O[C@H](CO)[C@@H](O)[C@H](O)[C@H]2O)[C@@H](O)[C@@H]1O
not listed: [17] | [18]
inactive: all other assays above

CCCCOC(=O)c1ccccc1
inactive: all assays above
